# Results: PubChem BioAssay AID725 (NMMLSC, 2007)
# Hit rate of the full screen: of about 1,300 compounds, fewer than 10 were called active. A selection follows. A number with no mark means an inactive call. How the calls were made is not given here.
# Biological target: N-formyl peptide receptor 2 (Homo sapiens) (UniProt P25090)
# Assay: FPRL1 fluorescent ligand binding inhibitors, primary screen, selectivity assay for FPR ligand SAR project, cell-based, flow cytometry, HTS counterscreen (AID 725)
# Settings: FPRL1-expressing cells, stronger effect = higher value, concentration not given here
# N-formyl peptide receptor 2 (Homo sapiens), sequence (P25090 whole entry, looked up): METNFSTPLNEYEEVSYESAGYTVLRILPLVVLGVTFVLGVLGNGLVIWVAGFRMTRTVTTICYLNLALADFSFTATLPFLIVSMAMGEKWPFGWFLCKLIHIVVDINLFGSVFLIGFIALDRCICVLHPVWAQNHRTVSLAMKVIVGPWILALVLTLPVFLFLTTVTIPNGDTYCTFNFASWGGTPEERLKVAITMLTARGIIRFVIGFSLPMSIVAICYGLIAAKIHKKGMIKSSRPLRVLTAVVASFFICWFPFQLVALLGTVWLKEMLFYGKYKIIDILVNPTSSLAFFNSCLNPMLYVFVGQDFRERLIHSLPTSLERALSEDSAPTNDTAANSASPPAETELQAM
row,SMILES,inhibition [%]
1,CCOC(=O)c1c(NC(=O)c2ccccc2)sc2c1CCC(C)C2 (stereo unspecified),-3.5
2,COc1ccc(C2C(C(=O)c3ccc(C)o3)=C(O)C(=O)N2Cc2cccnc2)cc1OC (stereo unspecified),2.3
3,O=C(c1ccc(F)cc1)N(Cc1ccco1)Cc1ccccc1Cl,-1.7
4,COc1ccc(N2C(=O)CSC2c2ccc(C(C)C)cc2)cc1 (stereo unspecified),4.8
5,CCOC(=O)c1cnn2c(=O)c3c(n(CC)c12)CCN(Cc1ccc(OC)cc1)C3,1.3
6,COc1ccc(C2C(C(=O)c3cccs3)=C(O)C(=O)N2Cc2cccnc2)cc1OC (stereo unspecified),-3.8
7,CCOC(=O)c1c(NC(=O)C2C3CCC(O3)C2C(=O)O)sc2c1CCC(CC)C2 (stereo unspecified),0.3
8,COC(=O)c1c[nH]n2c(=O)c(C(C)C)c(C)nc12,-13.8
9,CCOC(=O)c1c(NC(=O)c2ccc(OC)cc2)sc(C)c1C,-3.8
10,CC(C)c1ccc(C2/C(=C(\O)c3ccc(F)cc3)C(=O)C(=O)N2CCN2CCOCC2)cc1 (stereo unspecified),5.6
11,CCOC(=O)C1=C(C)N(c2ccc(C)c(C)c2)C(=O)/C1=C\c1ccccc1OC,-8.1
12,Cc1onc(-c2ccccc2Cl)c1C(=O)NC1CCCCC1,4.7
13,O=C(C1=C(O)C(=O)N(CCN2CCOCC2)C1c1cccs1)c1ccco1 (stereo unspecified),-2
14,CN1C(=O)c2ccccc2C(C(=O)N2CCCC2)C1c1cccs1 (stereo unspecified),-3
15,CCc1nn(Cc2ccccc2F)c(=O)c2cc3cc(C)ccc3n12,-0.2
16,COC(=O)c1c(NC(=O)c2ccc(F)cc2)sc2c1CCC2,-10.9
17,Cc1cc(=O)n2[nH]cc(C(=O)O)c2n1,-16.5
18,COc1ccc(C2C(C(=O)c3cc4ccccc4o3)=C(O)C(=O)N2CCN(C)C)cc1OC (stereo unspecified),9.3
19,Cc1sc(NC(=O)C2C3CCC(O3)C2C(=O)O)c(C(N)=O)c1-c1ccc(C(C)C)cc1 (stereo unspecified),-4.5

row,SMILES,inhibition [%]
1,CCN(CC)C(=O)c1c(NC(=O)c2cccc(C)c2)sc2c1CCCCC2,0.5
2,COC(=O)c1c(NC(=O)c2cccs2)sc(C)c1C,1.5
3,CCN(CC)C(=O)c1c(NC(=O)c2ccccc2F)sc2c1CCC(C)C2 (stereo unspecified),2.2
4,Cc1ccc(/C(O)=C2/C(=O)C(=O)NC2c2ccc3c(c2)OCO3)cc1 (stereo unspecified),1.1
5,CCOC(=O)c1c(CC(C)C)csc1NC(=O)c1ccccc1F,-1.5
6,COC(=O)c1c(NC(=O)c2cc(OC)c(OC)c(OC)c2)sc(C)c1C,-10.3
7,C=CCN1C(=O)C2(/C(=C(/O)c3ccc(C)cc3)C(=O)C(=O)N2CC2CCCO2)c2ccccc21 (stereo unspecified),0.9
8,O=C1C(=O)N(c2nncs2)C(c2cccs2)/C1=C(/O)c1ccc(F)cc1 (stereo unspecified),-5.3
9,O=C(Nc1cccc(C(=O)N(Cc2ccccc2)Cc2ccccc2)c1)[C@@H]1[C@H]2C[C@H]3[C@@H]1C(=O)O[C@H]3C2,3.8
10,CCc1ccc(Oc2c(C(F)(F)F)oc3cc(OCC(=O)OC4CCCCC4)ccc3c2=O)cc1,1.4
11,O=C(CSc1nnc(-c2ccco2)o1)c1cccc2ccccc12,-5.2
12,CC(C)c1ccc(C2/C(=C(\O)c3ccccc3)C(=O)C(=O)N2c2nc3ccccc3s2)cc1 (stereo unspecified),0
13,CCOc1ccc(/C(O)=C2\C(=O)C(=O)N(c3nnc(C)s3)C2c2ccc(Br)cc2)cc1 (stereo unspecified),1.9
14,CCOC(=O)N1CCC(c2cc(=O)n3[nH]cc(C(=O)Nc4ccc(OCC)cc4)c3n2)CC1,-5.2
15,Cc1ccc(C2/C(=C(\O)c3ccc(F)cc3)C(=O)C(=O)N2CCN2CCOCC2)o1 (stereo unspecified),5.6
16,Cc1ccc(C2/C(=C(\O)c3ccccc3)C(=O)C(=O)N2c2nnc(C)s2)cc1 (stereo unspecified),-1.8
17,COC(=O)c1c(NC(=O)c2cccc(Cl)c2)sc2c1CCCC2,4.4
18,CCOC(=O)c1c(NC(=O)c2cccs2)sc2c1CCC(C(C)(C)C)C2 (stereo unspecified),-4.5
19,Cc1ccc(C2CC(c3ccccc3)n3ncnc3N2C(=O)c2ccccc2)cc1 (stereo unspecified),-21.4

row,SMILES,inhibition [%]
1,COC(=O)c1c(NC(=O)c2ccc(F)cc2)sc(C)c1C,-4.9
2,Cc1nnc(N2C(=O)C(=O)/C(=C(/O)c3ccccc3)C2c2ccc(Cl)cc2)s1 (stereo unspecified),-5
3,C=CCOc1ccccc1/C=C1/C(=O)NN(c2ccc(C)c(Cl)c2)C1=O,-5.7
4,CCOC(=O)c1sc(N2C(=O)C(=O)/C(=C(/O)c3ccccc3)C2c2ccc(O)c(OC)c2)nc1C (stereo unspecified),0.2
5,Cc1ccc(C(=O)O)cc1NC(=O)C1C2CCC(C2)C1C(=O)O (stereo unspecified),3.8
6,CCCOc1ccc(/C(O)=C2\C(=O)C(=O)N(CCN3CCOCC3)C2c2ccc(C(C)C)cc2)cc1C (stereo unspecified),-8.4
7,CCN1C(=O)C(=C2CCCC2)N(CC)C1=O,8
8,COc1ccc(C2SCC(=O)N2c2ccccc2)cc1 (stereo unspecified),0
9,COc1ccccc1C1SCCN1S(=O)(=O)c1ccc(F)cc1 (stereo unspecified),11.3
10,CC(c1cccs1)N(Cc1ccco1)C(=S)Nc1ccccc1Cl (stereo unspecified),10.4
11,NC(=O)c1c(NC(=O)C2C3C=CC(C3)C2C(=O)O)sc2c1CCCCC2 (stereo unspecified),7.3
12,Cc1cc(C)cc(N2C(=O)CSC2c2ccccc2Br)c1 (stereo unspecified),-7.5
13,Cc1ccc(OC(=O)c2ccc(N3C(=O)c4cccc(N)c4C3=O)cc2)cc1C,-3.5
14,CCOC(=O)c1c(NC(=O)c2ccc(Br)cc2)sc(C)c1C,9.7
15,COCCN1C(=O)C(=O)/C(=C(/O)c2ccccc2)C1c1ccc(C(C)C)cc1 (stereo unspecified),3.7
16,COc1ccccc1-c1c(C)oc2c(CN3CCCCC3C)c(O)ccc2c1=O (stereo unspecified),-3.9
17,CN(C)CCCN1C(=O)C(O)=C(C(=O)c2ccco2)C1c1ccccc1 (stereo unspecified),9.4
18,COc1ccc(Br)cc1CNC(=O)Cn1c(=O)oc2ccccc21,-20.3
